# This is part of a sample that, as a whole, favours compounds with a hit. Of some 83,000 tested, about 20% had one in any assay.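 Values shown are percent growth following 48 h exposure of cells in 96-well plates to a single concentration of compound; below 10 was considered active.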 Unmarked numbers belong to inactive results. Activity calls are given as the source filed them.
# How the values were obtained:
# Experiment in all cases: NCI-60 one-dose screen, 48 h (100 = growth as untreated, 0 = no growth, -100 = all killed)
# Settings in all cases: 10 µM unless noted
# [1] = system: T-47D breast
# [2] = system: BT-549 breast
# [3] = system: MDA-MB-435 melanoma
# [4] = system: SW-620 colon
# [5] = system: MCF7 breast
# [6] = system: HCT-116 colon
# [7] = system: HCC-2998 colon
# [8] = system: KM12 colon
SMILES,growth [1],growth [2],growth [3],growth [4],growth [5],growth [6],growth [7],growth [8]
COC(=O)[C@]12CC[C@@H](C)[C@H](C)[C@@H]1C1=CC[C@@H]3[C@@]4(C)C(C=O)=C[C@@](C)(CO)[C@@H]4[C@H](O)C[C@@]3(C)[C@]1(C)CC2,-19.8% (active),-15.6% (active),-16% (active),-1.77% (active),3.73% (active),-81.4% (active),-79.2% (active),1.71% (active)
COc1cc(/C=C/C(=O)c2cccc(-n3cc(-c4ccccc4)[nH]c3=O)c2)ccc1O,62.9%,43.9%,58.5%,4.95% (active),16.5%,13.5%,78.9%,15%
COc1ccc2occ(C3=C(c4c[nH]c5ccccc45)C(=O)N(O)C3=O)c2c1,76.1%,84.2%,96.3%,89.2%,82.5%,90.7%,112%,91.1%
O=c1[nH]ccc2nc(N3CCC(O)CC3)nc(Nc3ccc(N4CCOCC4)cc3)c12,73%,29.7%,40.6%,39.6%,44.2%,22.8%,80.3%,8.57% (active)
COc1ccc(Nc2nnc(SCc3ccccc3F)s2)cc1,85.8%,118%,99%,109%,90.6%,103%,106%,94.6%
NC(=O)c1ccc[n+](Cc2ccc(Cl)cc2Cl)c1,85.3%,76%,107%,103%,95.7%,80%,93.3%,101%
N#Cc1c(N)nn(C(=O)c2ccc(NC(=O)c3ccccn3)cc2)c1-c1ccc(Cl)cc1,-16.7% (active),15.5%,33.9%,13.9%,36.4%,12.4%,14.9%,-26.3% (active)
CCCCC1CCCCN1C(=O)OCC (stereo not given),89.2%,73.9%,111%,106%,107%,94%,101%,123%
Cc1cccc(Cc2cnc(NC(=O)c3ccc4nnsc4c3)s2)c1,57.8%,105%,82.7%,80.5%,95%,87.7%,87.5%,77.9%
CCCCCc1nc2c(c3c1CCCC3)CCCC2,71.9%,115%,99.7%,89.9%,66.9%,48.8%,87.8%,88.3%
Cc1c(C)c2c(c(C)c1OCC(=O)O)CC[C@@](C)(CCC[C@@H](C)CCC[C@@H](C)CCCC(C)C)O2,23.6% [50 µM],-4.37% [50 µM] (active),15% [50 µM],-41.8% [50 µM] (active),15.6% [50 µM],-66.1% [50 µM] (active),-3.58% [50 µM] (active),-73.8% [50 µM] (active)
CN(C)c1ccc(-c2ccc3[nH]c(=O)nc(-c4ccccc4)c3c2)cn1,61%,41.9%,-11.9% (active),24.5%,25.9%,16.4%,66.3%,19.8%
Nc1cc2c3c(cccc3c1)C(=O)N(CCN1CCCC1)C2=O,18%,74.7%,48.7%,20.3%,6.93% (active),17.4%,44.1%,34.7%
CN(Cc1cnc2nc(N)nc(N)c2n1)c1ccc(C(=O)N[C@@H](CCc2nn[nH]n2)c2nn[nH]n2)cc1,75.9%,53.2%,38.5%,20.1%,17%,18.3%,52.6%,33%
COC(=O)c1ccc(C2Nc3ccc(S(=O)(=O)Nc4ccc(C)c(C)c4)cc3C3OCCC23)cc1 (stereo not given),51.1%,84.7%,94.7%,78.5%,43.1%,62.1%,111%,78.1%

# From PubChem BioAssay (NCI)
